Shown is part of a subset that was picked to be rich in hits.
ERK EGF block – inhibitors of EGF-stimulated ERK signaling pathway; AID 1454; HEK293-V1b, EGF-stimulated phospho-ERK AlphaScreen; actives 0.41% (n = 130,000); Potency, µM (highest dose often 11.5 µM), most hits filed as inhibitors; active means well fitted inhibition curve with a large enough effect; further: nearly all actives have a fitted effect of over 55% in size
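Cell line HEK293 (stable V1b), low serum overnight. Pretreatment: compound 30 min, 37C. EGF 25 nM, 5 min. Detection: SureFire AlphaScreen, 5 h RT. AC50 via standard Hill equation.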
Numbers stand for hits; - = inactive.

SMILES | ERK EGF block
Nc1nnc(SCc2nc3scc(-c4ccccc4)c3c(=O)[nH]2)s1 | -
O=C(O)c1ccccc1C(=O)Nc1ccc(-n2nccc2C(F)(F)F)cc1 | -
Cc1cc(NC(=O)COC(=O)c2ccccc2[N+](=O)[O-])no1 | -
CC(C)(C)c1cc(Br)c(O)c(N=Nc2ccc(S(=O)(=O)N3CCOCC3)cc2)c1 | 25µM
COc1ccc(OC)c(-c2c3cc(O)c(=O)cc-3oc3cc(O)c(O)cc23)c1 | 25µM
CCCC/C=C/C(NC(=O)Oc1cccc(C(F)(F)F)c1)c1ccccc1 (stereo not given) | -
Cc1ccc2cc(CCNC(=O)c3cc4ccccc4o3)c(=O)[nH]c2c1C | 31.6µM
CNC(=O)c1cc(NC(=O)CCn2nc(-c3ccccc3)c3ccccc3c2=O)ccc1OC | -
Cn1cccc1C(=O)N1CCC2(CCN(Cc3ccc(C#N)cc3)CC2)CC1 | -
CC1C/C(=N/Nc2nc3ccccc3[nH]2)CC(C)(C)C1 (stereo not given) | -
CC1c2cccc(O)c2C(O)=C2C(=O)[C@]3(O)C(O)=C(C(N)=O)C(=O)C(N(C)C)C3C(O)C21 (stereo not given in full) | -
Cc1ccc(C(=O)NCCSCc2ccccc2)cc1[N+](=O)[O-] | -
CN(C)/C=C(/C(=O)c1ccc(Cl)cc1)n1cncn1 | -
COc1ccc2sc(/C=C/c3ccccc3O)[n+](C)c2c1 | -
CC1(C)Cc2nc3oc4c(SCC(N)=O)ncnc4c3cc2CO1 | -
Cc1ccccc1Nc1nc(NCc2ccco2)c2ccccc2n1 | -
N=c1n(CCN2CCCCC2)c2ccccc2n1CC(=O)c1ccc(Cl)c(Cl)c1 | 28.2µM
CC(Nc1cccc(F)c1)C(=O)Nc1ccc(S(N)(=O)=O)cc1 (stereo not given) | -
COC1=C(Nc2ccccc2OC)C(=O)c2ccccc2C1=O | 14.1µM
CCN(CC)c1ccc(/C=C(/C#N)C(=O)NC(C)C)o1 | -
Cc1ccc(O)c(N=Nc2ccc(S(=O)(=O)N3CCOCC3)cc2)c1 | -
O=C(O)c1cccc2c1C(=O)c1ccccc1C2=O | -
CC(C)[C@H](NC(=O)c1ccccc1)C(=O)OCc1nc2scc(-c3ccccc3)c2c(=O)[nH]1 | 35.5µM
COc1ccc(/C=C2\SC(=O)N(CC(=O)NNC(=O)c3ccccc3O)C2=O)cc1OC | 12.6µM
COc1ccc(C(CCN2CCN(c3ccccc3)CC2)c2c(O)cc(OC)cc2OC)cc1 (stereo not given) | -
SMILES | ERK EGF block
CCCn1c(C)nc2c(NC3CCCCC3)nc(C)nc21 | -
COc1ccc(O)c(C(=O)/C=C/c2cc3ccccc3o2)c1 | 25.1µM
O=C(NCCO)c1cccc2c1-c1ccccc1C2=O | -
O=S(=O)(c1ccccc1)N1CCC2(CCCN(c3ccncc3)C2)CC1 | -
COc1ccc(/C=C2/SC(=O)N(CC(=O)NCCC(C)C)C2=O)cc1OC | -
CN(C)[C@H]1C(=O)C(C(=O)NCN2CCCC2)=C(O)[C@]2(O)C(=O)C3=C(O)c4c(O)cccc4[C@@](C)(O)[C@H]3C[C@@H]12 | -
Nc1nc(-c2ccc([N+](=O)[O-])cc2)c(C(=O)Nc2ccc(Cl)cc2)s1 | -
Cc1cccc(OCC(=O)N2CCN(C(=O)c3ccc([N+](=O)[O-])cc3)CC2)c1 | -
Cc1sc2ncnc(Nc3ccc(O)cc3)c2c1C | 28.2µM
Cc1ccc(NC(=O)c2ccc(OCC3CCCO3)cc2)cc1 (stereo not given) | -
Cn1c(N2CCOCC2)c(/C=N/O)c2ccccc21 | -
Cc1cc(C)c(C)c(N=Nc2nc3ccccc3n2C)c1C | 14µM
CC(C)N1C(=O)S/C(=C/c2ccccc2OCc2ccc(C(=O)O)cc2)C1=O | -
Cc1cccc2cc(/C=N/NC(=O)[C@H]3C[C@@H]3c3ccccc3)c(Cl)nc12 | -
CN(C)S(=O)(=O)c1ccc(Cl)c(NC(=O)CN2CCNC(=O)C2)c1 | -
CC(C)(C)NC(=O)CN1C(=O)/C(=C/c2ccccc2)SC1=S | -
COc1cc(C(=O)NNc2nc3cc4c(cc3s2)OCO4)cc(OC)c1OC | -
CN(CCC#N)C(=O)CC(Cc1ccccc1)C1CCOC(C)(C)C1 (stereo not given) | -
Cc1ccc(C)c(Nc2c(F)c(F)c(F)c(F)c2C(=O)O)c1 | -
COC(=O)N[C@H](C[N+](=O)[O-])C(C)(C)C | -
O=[N+]([O-])c1ccc(-c2cn3nc(-c4ccccc4)c(-c4ccccc4)nc3n2)cc1 | -
O=C(/C=C\Nc1ccc2c(c1)OCO2)c1ccc2c(c1)OCO2 | -
CCCCC(=O)OC1CCC2C3CCc4cc(O)ccc4C3CC[C@]12C (stereo not given in full) | -
N=c1c2c(ncn1CCCO)Oc1cc(O)ccc1C2c1ccccc1 (stereo not given) | -
COc1ccc(C2c3c(ncn(CCCO)c3=N)Oc3ccc4ccccc4c32)cc1 (stereo not given) | 39.8µM
SMILES | ERK EGF block
O=C(COc1ccc(Cl)cc1Cl)NC(=S)Nc1ccc(CN2CCOCC2)cc1 | 20µM
CC1=C(/C=N/Nc2ccc([N+](=O)[O-])cc2[N+](=O)[O-])C(C)(C)CCC1 | 14µM
CCCSc1nc2cc(C)c(C)cc2n1CC(C)O (stereo not given) | -
Cc1nc(SCC(=O)NNC(=O)c2cccs2)[nH]c(=O)c1C | -
COc1ccc2c(c1)C(=O)[C@H](OC(=O)Nc1ccc(OC(F)F)cc1)[C@@H](c1ccc(OC)c(Br)c1)O2 | -
C/C(=C\C[Si](C)(C)C)CCC=O | -
COc1ccc(NC(=O)N2CCN(S(C)(=O)=O)CC2)c(OC)c1 | -
Cc1cc(=O)[nH]c(NCc2ccccc2)n1 | -
CC1(C)OC(=O)C(=NNc2ccccc2[N+](=O)[O-])C(=O)O1 | -
COCCN(CCOC)S(=O)(=O)c1ccc(C(=O)Nc2ccc([N+](=O)[O-])cc2OC)cc1 | -
CCN(CC)CC(=O)Nc1cccc2c1C(=O)c1ccccc1C2=O | -
Cc1ccc(S(=O)(=O)n2nccc2-c2c(-c3ccc(Cl)cc3)noc2C)cc1 | -
COC(=O)Oc1ccccc1C(=O)O | -
CC=C(/C(=C/C)c1ccc(O)cc1)c1ccc(O)cc1 | -
CCCCCCOc1ccc(N2C(=O)CC(N(CCc3ccc(S(N)(=O)=O)cc3)C(C)=O)C2=O)cc1 (stereo not given) | -
CCC/C=C(\CCC)C(NC(=O)Oc1ccc(F)cc1)c1ccc(C(=O)OC)cc1 (stereo not given) | -
COc1ccc([N+](=O)[O-])cc1-n1cnnn1 | -
CC1(C)C(=O)Nc2ccccc2N1C(=O)CSc1nc(-c2ccccc2)cs1 | -
CS(=O)(=O)N1CCN(C(=S)NCc2ccc(Cl)cc2)CC1 | -
CCCC(=O)Nc1nc(CC(=O)OCC)cs1 | -
CCN1C(c2ccccc2)=C(c2ccccc2)S/C1=C/C=C1\SC(=S)N(C)C1=O | 3.16µM
COc1cccc([C@@H]2Oc3ccc(Br)cc3C(=O)[C@H]2OC(=O)N[C@H](C)C2CCCCC2)c1 | -
CCc1nc(NC(=O)NS(=O)(=O)c2ccccc2C(=O)OC)nc(OC)n1 | -
CC(C)(C)C(=O)NC(=S)NNC(=O)c1sc2ccccc2c1Cl | 13µM
C/C(=N\N(C)C)C1=C(O)c2ccccc2C1=O | -
CCOC(=O)c1csc(NC(=O)c2ccc(N3C(=O)CCC3=O)cc2)n1 | -
CN(C(=O)COc1ccccc1C(=O)NCCOc1ccccc1)c1ccccc1 | 31.6µM

Bioassay records deposited in PubChem BioAssay by National Center for Advancing Translational Sciences (NCATS).
